Whole data set: some 9,900 sequences, median “r (bound/input frequency ratio)” near 0.7, cut for the highest 2% near 6.5. The sample holds the highest values, similar sequences and a random draw of the others, so the mix is not that of the screen.

The labels stand for the following.
B1: ENSMUSG00000031028.145|Tub (ssRNA)
RNA: GGGAGUUCUACAGUCCGACGAUCGCUUCGAUAUCCGCAUGCUAACAGGAUCUAGGUCACCAUUCAAGUAAUGGUAUGCUUCAGGAAGAAUGUCCUCUCUGGGAAGACUCAGCUCCCAUUAUUGCCAGCAUGCCAUGAUCAGUGAGGGCUGUGUGCCAUGCUUAGGGGGAUGGCGCAGGGUGAGGGGAGCAGAGGAUAUUUUAGGGCCACAAGAGCUCAGAGGUAGCGGACCUCUGUGUGGUUCACCAACAGCAAUGCUGAUCCCUGAGUAUAGGGCACAUGUCUCUUGGUUACCUCACUGGUUCUCUUGCGGUCGCACUAGUGUGGAAUUCUCGGGUGUCAAGG
B2: ENSMUSG00000061578.1426|Ksr2 (ssRNA)
RNA: GGGAGUUCUACAGUCCGACGAUCGCUUCGAUAUCCGCAUGCUACUCUUCCUUUUCCUUUUUAGAUCUGUCUUGCUCUCUGUCUCUCUCACUCAUUGCCAACAUGUUGCUGGGAAAGAAUAUUUGAUUUAGAUGCCAAUCAGGAAGGCAAGUAGGAUGGAUGGAUGAGUGAGUGGAUAGGUAGGUAUAUAAAUGGAUGGAUGGGUGAUGGAUGGGUAAAUGAAUGGAUAGGUAUGUGAAUGAAUGGAUGAUGGAUGAAUGGAUGGGUAGGUGGGUAGAUAGGUAUAUGAAUGAAUGGAUGAAUGCUCUUGCGGUCGCACUAGUGUGGAAUUCUCGGGUGUCAAGG
B3: ENSMUSG00000043670.185|Diras1|17:21;114:118;148:152;162:171;177:184;217:221;250:260 (ssRNA)
RNA: GGGAGUUCUACAGUCCGACGAUCGCUUCGAUAUCCGCAUGCUAGCCUCUUUGCUGGUCAACACAACUCUGGAGACUGUCCCCCAUGUCUGCCCUGAGUUACGGAGCCCCUGUGGUAUCUGCGAGACUGUCCAGGAGACUUGAGUGGCUCCUGGGCCACACACCCACCCAGAUGAGGGUGACUUAGAAUUCACACAUUAUGUGCCACACACACACGAUGGCACACACACUGUCUUGGGAUGGGGUGUUCUUGCACCACUUACACAUCUUAGUGAGACCACAGUGUAAGUGGCCCACACACACACCUCUUGCGGUCGCACUAGUGUGGAAUUCUCGGGUGUCAAGG
B4: ENSMUSG00000029028.6|Lrrc47 (ssRNA)
RNA: GGGAGUUCUACAGUCCGACGAUCGCUUCGAUAUCCGCAUGCUACUUGAAGGUGGUGUACCCAUCCAAGACGGACCUGAUCACCCUCCCUCCCCACGUGACUGUGGUCCGCUGACAGGCUCCUGUAGGUGUGGGUGUGCUGUAGGUGUCUGUGUGGGUGUGGGUGUGCUGUAGGUGUCUGUGUGGGUGUGGGUGUGCUAUAGGUAUCUGUGGGUGUGCUGUAGGUGUCUGUGUGGGUGUGCUGUAGGUGUCUGUGUAGGUGUGGGUGUGCUGUAGGUGUCUGUGUGGGUGUGCUAGGUGUCUGUCUCUUGCGGUCGCACUAGUGUGGAAUUCUCGGGUGUCAAGG
B5: ENSMUSG00000029028.8|Lrrc47 (ssRNA)
RNA: GGGAGUUCUACAGUCCGACGAUCGCUUCGAUAUCCGCAUGCUAGUACCCAUCCAAGACGGACCUGAUCACCCUCCCUCCCCACGUGACUGUGGUCCGCUGACAGGCUCCUGUAGGUGUGGGUGUGCUGUAGGUGUCUGUGUGGGUGUGGGUGUGCUGUAGGUGUCUGUGUGGGUGUGGGUGUGCUAUAGGUAUCUGUGGGUGUGCUGUAGGUGUCUGUGUGGGUGUGCUGUAGGUGUCUGUGUAGGUGUGGGUGUGCUGUAGGUGUCUGUGUGGGUGUGCUAGGUGUCUGUAUAGGUGUGGGUCUCUUGCGGUCGCACUAGUGUGGAAUUCUCGGGUGUCAAGG
B6: ENSMUSG00000029028.10|Lrrc47 (ssRNA)
RNA: GGGAGUUCUACAGUCCGACGAUCGCUUCGAUAUCCGCAUGCUAGACGGACCUGAUCACCCUCCCUCCCCACGUGACUGUGGUCCGCUGACAGGCUCCUGUAGGUGUGGGUGUGCUGUAGGUGUCUGUGUGGGUGUGGGUGUGCUGUAGGUGUCUGUGUGGGUGUGGGUGUGCUAUAGGUAUCUGUGGGUGUGCUGUAGGUGUCUGUGUGGGUGUGCUGUAGGUGUCUGUGUAGGUGUGGGUGUGCUGUAGGUGUCUGUGUGGGUGUGCUAGGUGUCUGUAUAGGUGUGGGUGUGCUGUAGAUGCUCUUGCGGUCGCACUAGUGUGGAAUUCUCGGGUGUCAAGG
B7: ENSMUSG00000029028.9|Lrrc47 (ssRNA)
RNA: GGGAGUUCUACAGUCCGACGAUCGCUUCGAUAUCCGCAUGCUAAUCCAAGACGGACCUGAUCACCCUCCCUCCCCACGUGACUGUGGUCCGCUGACAGGCUCCUGUAGGUGUGGGUGUGCUGUAGGUGUCUGUGUGGGUGUGGGUGUGCUGUAGGUGUCUGUGUGGGUGUGGGUGUGCUAUAGGUAUCUGUGGGUGUGCUGUAGGUGUCUGUGUGGGUGUGCUGUAGGUGUCUGUGUAGGUGUGGGUGUGCUGUAGGUGUCUGUGUGGGUGUGCUAGGUGUCUGUAUAGGUGUGGGUGUGCUGCUCUUGCGGUCGCACUAGUGUGGAAUUCUCGGGUGUCAAGG
B8: ENSMUSG00000029028.7|Lrrc47 (ssRNA)
RNA: GGGAGUUCUACAGUCCGACGAUCGCUUCGAUAUCCGCAUGCUAGGUGGUGUACCCAUCCAAGACGGACCUGAUCACCCUCCCUCCCCACGUGACUGUGGUCCGCUGACAGGCUCCUGUAGGUGUGGGUGUGCUGUAGGUGUCUGUGUGGGUGUGGGUGUGCUGUAGGUGUCUGUGUGGGUGUGGGUGUGCUAUAGGUAUCUGUGGGUGUGCUGUAGGUGUCUGUGUGGGUGUGCUGUAGGUGUCUGUGUAGGUGUGGGUGUGCUGUAGGUGUCUGUGUGGGUGUGCUAGGUGUCUGUAUAGGUCUCUUGCGGUCGCACUAGUGUGGAAUUCUCGGGUGUCAAGG
B9: ENSMUSG00000029028.10|Lrrc47|60:64;66:70;82:87;89:93;95:99;111:116;118:122;124:128;145:149;161:166;168:172;184:188;191:195;197:201;213:218;220:224;241:245;247:2 … (ssRNA)
RNA: GGGAGUUCUACAGUCCGACGAUCGCUUCGAUAUCCGCAUGCUAGACGGACCUGAUCACCCUCCCUCCCCACGUGACUGUGGUCCGCUGACAGGCUCCUGUAGCACACGCACACCUGUAGGUGUCACACACGCACACGCACACCUGUAGGUGUCACACACGCACACGCACACCUAUAGGUAUCUGUGGCACACCUGUAGGUGUCACACACGCACACCUGUAGGUGUCACACAAGCACACGCACACCUGUAGGUGUCACACACGCACACCUAGGUGUCUGUAUAGCACACGCACACCUGUAGAUGCUCUUGCGGUCGCACUAGUGUGGAAUUCUCGGGUGUCAAGG

TDP-43, sequence (Q13148 whole entry): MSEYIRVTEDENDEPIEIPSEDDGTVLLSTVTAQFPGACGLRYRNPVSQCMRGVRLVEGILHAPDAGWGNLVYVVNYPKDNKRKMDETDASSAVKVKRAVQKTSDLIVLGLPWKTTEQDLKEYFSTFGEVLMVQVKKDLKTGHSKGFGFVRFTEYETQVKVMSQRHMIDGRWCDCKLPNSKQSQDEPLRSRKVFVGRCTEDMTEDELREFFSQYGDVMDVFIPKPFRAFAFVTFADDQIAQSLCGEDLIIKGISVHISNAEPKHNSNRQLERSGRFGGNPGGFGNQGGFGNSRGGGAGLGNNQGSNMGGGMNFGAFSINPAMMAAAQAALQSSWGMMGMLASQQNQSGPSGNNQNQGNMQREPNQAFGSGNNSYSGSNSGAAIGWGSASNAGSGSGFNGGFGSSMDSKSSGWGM

The test deals with TDP-43 (Homo sapiens, UniProt Q13148 1-414). The experiment in a line: RNA Bind-n-Seq with designed 260-mer pool; 25 mM Tris-HCl, 150 mM KCl, 3 mM MgCl2, BSA (printed 500 mg/mL), 20 units/mL SUPERase IN; pH not stated; 500 nM RNA pool, 1 h, 4 C; TDP-43 5, 50, 500 nM; high values mean tight binding. The note with it: protein: recombinant; tags: SBP (GST cleaved off with PreScission; pGEX-GST-SBP). The method in brief:
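Duplicate measurements used two independent batches of recombinant SBP-tagged TDP-43, which was captured on streptavidin beads at 5, 50 or 500 nM. The beads were incubated with 500 nM of an in vitro-transcribed 260-nt 3′ UTR oligo pool for 1 h at 4 °C in 25 mM Tris-HCl, 150 mM KCl, 3 mM MgCl2, BSA and SUPERase IN. After washing, biotin elution, reverse transcription, PCR amplification and sequencing, binding was expressed as R: each oligo's normalized read abundance in the bound sample over its abundance in input.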
In the case of B1, the binding signal was 0.682 R (bound/input frequency ratio).

As to B2, the binding signal is 4.09 R (bound/input frequency ratio).

For the molecule B3, the binding signal was 0.956 R (bound/input frequency ratio).

Turning to B4, the binding signal was 5.29 R (bound/input frequency ratio). With B5, the binding signal was 5.96 R (bound/input frequency ratio).

B6: the binding signal is 6.52 R (bound/input frequency ratio). Then B7, with 6.63 R (bound/input frequency ratio); and B8, with 5.82 R (bound/input frequency ratio). Regarding B9, the binding signal was 1.07 R (bound/input frequency ratio).

The values above are taken from PMC12864922, “TDP-43 directly inhibits mRNA accumulation in neurites through modulation of mRNA stability”.
